{"source": "PubChem BioAssay (NCI)", "note": "Compounds without any hit were thinned out: in the full panel of roughly 83,000, 20% have a hit.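 Cells were grown in 96-well plates and exposed to the test compound at a single concentration for 48 hours; results are reported as percent growth, with values below 10 considered active.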 Calls of active or inactive are those of the source."}
{"system": "CAKI-1 renal", "assay": "NCI-60 one-dose screen, 48 h (100 = growth as untreated, 0 = no growth, -100 = all killed)", "conditions": "10 µM", "experimental": "Growth inhibition of the CAKI-1 human tumor cell line is measured as a screen for anti-cancer activity. Cells are grown in 96 well plates and exposed to the test compound for 48 hours. Compounds are tested at a single concentration, which is 10^-5 M for most compounds. The reported endpoint is percent growth (GI% or GIPRCNT), where numbers from 0 - 100% represent growth inhibition, and numbers from -100% - 0 represent cell death. For example, a value of 40 represents 60% growth inhibition. A value of 0 means no net growth occurred over the course of the experiment. A value of -40 indicates 40% of cells at the beginning of the experiment died by the end of the experiment. A value of -100 means all cells are dead at the end of the experiment.\nNCI-60 Human Tumor Cell Lines Screen was performed using the standard one-dose NCI protocol, which is described in more detail at https://dtp.cancer.gov/discovery_development/nci-60/default.htm.\nCompounds with GIPRCNT values below 10 were considered active. Activity score was based on GIPRCNT using the following formula: […]\nScore is 0 for GIPRCNT values of 100 or above, 50 for GIPRCNT values of 0, and 100 for GIPRCNT values of -100."}
{"smiles": "O=C(CCCSc1nc(-c2ccc(Cl)cc2)cc(-c2ccc(Cl)cc2)n1)NO", "growth": "2.08% (active)"}
{"smiles": "CNC(=O)c1cc(Oc2ccc3c(c2)sc2nc(-c4ccc(N)cc4)cn23)ccn1", "growth": "43.9% (inactive)"}
{"smiles": "CC(C1=C(CN(C(=O)Cc2cn(-c3ccccc3)nc2-c2ccc(Cl)cc2)C(C)C)Cc2ccccc21)c1ccccn1", "note": "(stereo not given)", "growth": "40.9% (inactive)"}
{"smiles": "CN(C)c1ccc(/C=N/NC(=O)c2cccc3ccccc23)c(Cl)c1", "growth": "48.5% (inactive)"}
{"smiles": "CC(C)N(CCOc1cccc(-c2nc3sccn3c2-c2ccnc(S(C)(=O)=O)n2)c1)C(C)C", "growth": "93.3% (inactive)"}
{"smiles": "Cc1c(C(N)=O)sc2c1c(=O)n(Cc1ccccc1)c1nnc(-c3ccc(Br)cc3)n21", "growth": "1.27% (active)"}
{"smiles": "CCCCC1(O)CCCCC1", "growth": "96.1% (inactive)"}
{"smiles": "CCOC(=O)/C(=C(\\C)N)C1CC(=O)NC1=O", "note": "(stereo not given)", "growth": "98.2% (inactive)"}
{"smiles": "CN1C(=O)C2(Nc3cc(Cl)ccc3S2)c2cc(Cl)ccc21", "note": "(stereo not given)", "growth": "82.2% (inactive)"}
{"smiles": "O=C(O)c1cc([N+](=O)[O-])ccc1Oc1ccccc1", "growth": "101% (inactive)"}
{"smiles": "CCC(c1ccc(OC)cc1)C(CC)c1ccc(O)c(CN2CCN(C)CC2)c1", "note": "(stereo not given)", "growth": "41.1% (inactive)"}
{"smiles": "O=C1CC(SC(=S)C2CCCC2=O)C(=O)N1", "note": "(stereo not given)", "growth": "102% (inactive)"}
{"smiles": "CCCCN(CCCC)C(=O)[C@H](CC)[C@@H]1CC[C@@H](C)[C@@H]([C@H](C)[C@@H](O)[C@@H](C)C(=O)[C@H](CC)C2O[C@]3(C=C[C@@H](O)[C@]4(CC[C@@](C)([C@H]5CC[C@](O)(CC)[C@H](C)O5)O4)O3)[C@H](C)C[C@@H]2C)O1", "note": "(stereo not given in full)", "growth": "-3.74% (active)"}
{"smiles": "CCC(=O)OC1CCC2C3CCC(=O)OC3C(C)(CCC(=O)O)CC12C", "note": "(stereo not given)", "growth": "-4.08% (active)"}
{"smiles": "Nc1ccn(Cc2nnc(CCC(=O)c3nc4ccccc4[nH]3)o2)c(=O)n1", "growth": "82.8% (inactive)"}
{"smiles": "COc1cc(CNC(=O)C2CSC3(C)c4ccccc4C(=O)N23)cc(OC)c1OC", "note": "(stereo not given)", "growth": "89.8% (inactive)"}
{"smiles": "CC(=O)C1N=NCC1c1ccccc1", "note": "(stereo not given)", "growth": "95.4% (inactive)"}
{"smiles": "CC1(C)N=C(N)N=C(N)N1c1cccc(C#N)c1", "growth": "95.2% (inactive)"}
{"smiles": "O=c1c(Br)ccc(Br)cc1Br", "growth": "-81.3% (active)"}
{"smiles": "CN(C)CCC1(c2ccccc2)CCN(C)C1=O", "note": "(stereo not given)", "growth": "103% (inactive)"}
{"smiles": "N#Cc1c(N)nc(-c2cc(F)cc(C(F)(F)F)c2)nc1-c1ccccc1F", "growth": "78.1% (inactive)"}
{"smiles": "CN1CCc2c(sc3nc4n(-c5ccc(Cl)cc5)c(=O)[nH]n4c(=O)c23)C1", "growth": "93.1% (inactive)"}
{"smiles": "COc1ccc(-c2nn(-c3cccc(Cl)c3)cc2-c2cc(-c3ccccc3)nc(N)n2)cc1", "growth": "29.2% (inactive)"}
{"smiles": "CCCCCCCCCCCCCCCCCC[n+]1ccc2c(C)c3c(c(C)c2c1)c1cc(O)ccc1n3CC", "growth": "71.1% (inactive)"}
{"smiles": "CC1=CC2C(C(O)CC3(C)C2CC(C)C32OCOC23COCO3)C2(C)C/C(=C/O)C(=O)C=C12", "note": "(stereo not given)", "growth": "67.6% (inactive)"}
{"smiles": "COC(=O)c1cc2oc(/C=C3/SC(=S)N(N)C3=O)cc2n1Cc1ccccc1", "growth": "60.2% (inactive)"}
{"smiles": "CC(=O)/C(=C/c1ccc(Br)cc1)C(=O)c1ccccc1", "growth": "80.2% (inactive)"}
{"smiles": "N#Cc1ccc(C(=O)CSc2nccc(Nc3ccc(C(=O)O)cc3)n2)cc1", "growth": "99.7% (inactive)"}
{"smiles": "Oc1ccc(/C=N/N=C2c3ccccc3-c3ccccc32)c(O)c1", "growth": "66.8% (inactive)"}
{"smiles": "COc1ccc(-c2cc(-c3ccc(OC)c(OC)c3)nc(SCCCC(=O)NO)n2)cc1", "growth": "-29.2% (active)"}
{"smiles": "Nc1nc(-c2ccc(Cl)cc2)cc(-c2cc3ccccc3oc2=O)n1", "growth": "84.1% (inactive)"}
{"smiles": "CCN(CC)CCOC(=O)c1cc(OCc2ccccc2)c(OCc2ccccc2)c(OCc2ccccc2)c1", "growth": "50.4% (inactive)"}
{"smiles": "COc1ccc2c(c1)C(=O)/C(=C/c1ncc([N+](=O)[O-])n1C)O2", "growth": "-21.6% (active)"}
{"smiles": "O=C(/C=C/c1cccc(B(O)O)c1)c1cccc(B(O)O)c1", "growth": "-8.72% (active)"}
{"smiles": "O=C(COc1cccc(/C=C2\\CSc3ccc(Cl)cc3C2=O)c1)c1ccc(Cl)cc1", "growth": "61.2% (inactive)"}
{"smiles": "CC1/C=C/C=C/C=C/C=C/C=C/C=C/C=C/C(O[C@@H]2O[C@H](C)[C@H](O)[C@@H](O)[C@@H]2N)CC(O)C(C(=O)O)C(O)CC(=O)CC(O)CC(O)CC(O)CC(=O)CCCC(=O)CC(=O)OC1C(C)CC(C)C(O)CC(=O)c1ccc(N)cc1", "note": "(stereo not given in full)", "growth": "-98.2% (active)"}
{"smiles": "CCN(CC)CCN1c2nc3ccccc3cc2Sc2cc3ccccc3nc21", "growth": "8.6% (active)"}
{"smiles": "Cc1ccc(N=Nc2ccccc2)cc1", "growth": "96.4% (inactive)"}
{"smiles": "O=C(N/N=C/c1cc([N+](=O)[O-])ccc1O)c1cccc2ccccc12", "growth": "19.9% (inactive)"}
{"smiles": "O=C1C=C(Nc2cccc(Br)c2)c2ccccc2C1=O", "growth": "78.3% (inactive)"}
